Results filed as inconclusive are left out. Where a call stands in place of a potency, no number is given. Values without a mark were called inactive. Activity calls are given as the source filed them. Calls follow the shape of the dose curve; as a rule, active = well fitted cell-killing curve with a large enough effect in the repeat runs; inconclusive = weak or mixed curves, or effect the other way; inactive = flat fitted curve, though single readings scatter.
Columns and labels:
[1] = cAMP Responsive Elements (CRE) small molecule antagonists, cell-based qHTS assay: qHTS cell viability counter screen (AID 2060913); also: nearly all actives have a fitted effect of over 40% in size
Outline: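 Viability of NKH477-stimulated (0.25 uM final) CRE-bla HEK293T cells is measured by CellTiter-Glo luminescence following 3 hrs compound exposure at 37 C.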

[2] = cAMP Responsive Elements (CRE) small molecule agonists, cell-based qHTS assay: qHTS cell viability counter screen (AID 2060914); also: nearly all actives have a fitted effect of over 50% in size
Outline: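 In the same wells as the reporter read, viability of CRE-bla HEK 293T cells was quantified by CellTiter-Glo luminescence after a 3 h compound exposure.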
Potency is read from the fitted curve at half-maximal effect.

For `Clc1ccc(C(c2ccc(Cl)cc2)C(Cl)(Cl)Cl)cc1`, which Potency [1] is on record?
The Potency was “inactive”.

And the Potency [2]?
The Potency was “inactive”.

With `COc1ccc2[nH]cc(CCN(C(C)C)C(C)C)c2c1` as the compound, how does the Potency [1] read?
Its Potency is “inactive”.

And the Potency [2]?
The Potency was “inactive”.

With `C=CC(=O)NCNC(=O)C=C` as the compound, how does the Potency [1] read?
Its Potency is “inactive”.

And the Potency [2]?
Its Potency is “inactive”.

With `O=[N+]([O-])/N=C1\NCCN1Cc1ccc(Cl)nc1` as the compound, how does the Potency [1] read?
The Potency was “inactive”.

And the Potency [2]?
Its Potency is “inactive”.

Which Potency [1] does the source give for `CCc1ccccc1N` here?
The Potency was “inactive”.

What about the Potency [2] of the same compound?
Its Potency is “inactive”.

Which Potency [1] does the source give for `Cc1cc(Cl)ccc1O` here?
Its Potency is “inactive”.

What about the Potency [2] of the same compound?
The Potency was “inactive”.

Which results are given for `CC(Cl)C(=O)O` (stereo not drawn)?
Potency [1]: inactive; Potency [2]: inactive

What does the source list for `CNc1cnn(-c2cccc(C(F)(F)F)c2)c(=O)c1Cl`?
Potency [1]: inactive; Potency [2]: inactive

Which Potency [1] does the source give for `C[C@@H](Oc1ccc(Cl)cc1Cl)C(=O)O` here?
Its Potency is “inactive”.

And the Potency [2]?
Its Potency is “inactive”.

Which Potency [1] does the source give for `CCOP(=O)(OCC)Oc1cc(C)nc(C(C)C)n1` here?
The Potency was “inactive”.

And the Potency [2]?
The Potency was “inactive”.

For `CNC`, which Potency [1] is on record?
Its Potency is “inactive”.

And the Potency [2]?
Its Potency is “inactive”.

Which results are given for `O=S1(=O)OC(c2cc(Br)c(O)c(Br)c2)(c2cc(Br)c(O)c(Br)c2)c2ccccc21`?
Potency [1]: inactive; Potency [2]: inactive

For `N#CCCCCC#N`, which Potency [1] is on record?
Its Potency is “inactive”.

What about the Potency [2] of the same compound?
Its Potency is “inactive”.

Which Potency [1] does the source give for `CC[N+]1(CC)CCC(OC(=O)C(O)(c2ccccc2)c2ccccc2)C1` (stereo not drawn) here?
Its Potency is “inactive”.

And the Potency [2]?
The Potency was “inactive”.

Which Potency [1] does the source give for `CCCCCCC#N` here?
The Potency was “inactive”.

And the Potency [2]?
Its Potency is “inactive”.

With `CC1CN1` (stereo not drawn) as the compound, how does the Potency [1] read?
Its Potency is “inactive”.

And the Potency [2]?
The Potency was “inactive”.

With `SCc1ccco1` as the compound, how does the Potency [1] read?
Its Potency is “inactive”.

What about the Potency [2] of the same compound?
The Potency was “inactive”.

What does the source list for `Clc1ccccc1`?
Potency [1]: inactive; Potency [2]: inactive

Which Potency [1] does the source give for `Nc1cnn(-c2ccccc2)c(=O)c1Cl` here?
Its Potency is “inactive”.

What about the Potency [2] of the same compound?
Its Potency is “inactive”.

With `CCCCOC(=O)CCC(=O)OCCCC` as the compound, how does the Potency [1] read?
Its Potency is “inactive”.

What about the Potency [2] of the same compound?
The Potency was “inactive”.

Which Potency [1] does the source give for `Nc1ccncc1` here?
Its Potency is “inactive”.

And the Potency [2]?
The Potency was “inactive”.

Which results are given for `CCOc1nc(F)cc2nc(S(=O)(=O)Nc3c(Cl)cccc3Cl)nn12`?
Potency [1]: inactive; Potency [2]: inactive

Which Potency [1] does the source give for `CC(Cc1ccccc1)NCCCCl` (stereo not drawn) here?
The Potency was “inactive”.

And the Potency [2]?
Its Potency is “inactive”.

For `COS(=O)(=O)c1ccc(C)cc1`, which Potency [1] is on record?
Its Potency is “inactive”.

And the Potency [2]?
Its Potency is “inactive”.

With `O=C(O)C(F)(F)C(F)(F)C(F)(F)C(F)(F)C(F)(F)F` as the compound, how does the Potency [1] read?
Its Potency is “inactive”.

What about the Potency [2] of the same compound?
Its Potency is “inactive”.

With `O=NN1CCCCCC1` as the compound, how does the Potency [1] read?
The Potency was “inactive”.

What about the Potency [2] of the same compound?
The Potency was “inactive”.

Which results are given for `ClC(Cl)(Cl)c1ccccc1`?
Potency [1]: inactive; Potency [2]: inactive

Which Potency [1] does the source give for `CC1=NNC(=O)N(/N=C/c2cccnc2)C1` here?
The Potency was “inactive”.

And the Potency [2]?
The Potency was “inactive”.

Which Potency [1] does the source give for `CN(C)CCc1c[nH]c2ccccc12` here?
Its Potency is “inactive”.

And the Potency [2]?
The Potency was “inactive”.

Which Potency [1] does the source give for `c1coc(-c2nc3ccccc3[nH]2)c1` here?
The Potency was “inactive”.

And the Potency [2]?
The Potency was “inactive”.

Which Potency [1] does the source give for `COc1cc(CC(C)N)c(OC)cc1Br` (stereo not drawn) here?
Its Potency is “inactive”.

And the Potency [2]?
The Potency was “inactive”.

Which Potency [1] does the source give for `COP(=O)(OC)O/C(=C\Cl)c1cc(Cl)c(Cl)cc1Cl` here?
The Potency was “inactive”.

And the Potency [2]?
Its Potency is “inactive”.

For `N#Cc1c(Cl)cccc1Cl`, which Potency [1] is on record?
Its Potency is “inactive”.

And the Potency [2]?
The Potency was “inactive”.

For `O=NN1CCOCC1`, which Potency [1] is on record?
The Potency was “inactive”.

And the Potency [2]?
The Potency was “inactive”.

Which results are given for `CCC(Cl)[N+](=O)[O-]` (stereo not drawn)?
Potency [1]: inactive; Potency [2]: inactive

For `Clc1c(Cl)c(Cl)c(Cl)c(Cl)c1Cl`, which viability change, negative = cytotoxic [1] is on record?
The viability change, negative = cytotoxic was 2.46% [at 8.39 µM].

What about the activity change, negative = cytotoxicity [2] of the same compound?
Its activity change, negative = cytotoxicity is 9.47% [at 8.39 µM].

What does the source list for `Clc1ccc(C(OCCN2CCCCC2)c2ccccc2)cc1` (stereo not drawn)?
Potency [1]: inactive; Potency [2]: inactive

For `CCC(C)Nc1c([N+](=O)[O-])cc(C(C)(C)C)cc1[N+](=O)[O-]` (stereo not drawn), which Potency [1] is on record?
Its Potency is “inactive”.

And the Potency [2]?
The Potency was “inactive”.

Which Potency [1] does the source give for `COCCl` here?
The Potency was “inactive”.

And the Potency [2]?
Its Potency is “inactive”.

With `CC(C)OC(=O)Nc1cccc(Cl)c1` as the compound, how does the Potency [1] read?
The Potency was “inactive”.

What about the Potency [2] of the same compound?
Its Potency is “inactive”.

Which results are given for `C=CCOC(Cn1ccnc1)c1ccc(Cl)cc1Cl` (stereo not drawn)?
Potency [1]: inactive; Potency [2]: inactive

With `CCCCCCCCCCCCCCCCCCn1cc[n+](C)c1` as the compound, how does the Potency [1] read?
The Potency was 27.1 µM (active).

What about the Potency [2] of the same compound?
Its Potency is 30.5 µM (active).

Which Potency [1] does the source give for `CNN` here?
Its Potency is “inactive”.

And the Potency [2]?
The Potency was “inactive”.

Which Potency [1] does the source give for `CON(C)C(=O)Nc1ccc(Br)cc1` here?
The Potency was “inactive”.

And the Potency [2]?
Its Potency is “inactive”.

Which Potency [1] does the source give for `COP(=O)(OC)OC=C(Cl)Cl` here?
The Potency was “inactive”.

And the Potency [2]?
Its Potency is “inactive”.

For `CC(C)CCCCCOC(=O)c1ccccc1C(=O)OCCCCCC(C)C`, which Potency [1] is on record?
The Potency was “inactive”.

What about the Potency [2] of the same compound?
The Potency was “inactive”.

With `CN(C)c1ccccc1` as the compound, how does the Potency [1] read?
Its Potency is “inactive”.

And the Potency [2]?
Its Potency is “inactive”.

With `COP(=O)(O)OC` as the compound, how does the Potency [1] read?
Its Potency is “inactive”.

What about the Potency [2] of the same compound?
Its Potency is “inactive”.

With `O=C(O)c1cc(I)cc(I)c1I` as the compound, how does the Potency [1] read?
Its Potency is “inactive”.

And the Potency [2]?
Its Potency is “inactive”.

Which Potency [1] does the source give for `Oc1ccc(C2(c3ccc(O)cc3)CCCCC2)cc1` here?
The Potency was “inactive”.

What about the Potency [2] of the same compound?
Its Potency is “inactive”.

Which Potency [1] does the source give for `CC/C(=N\OC/C=C/Cl)C1=C(O)CC(C2CCOCC2)CC1=O` (stereo not drawn) here?
Its Potency is “inactive”.

What about the Potency [2] of the same compound?
Its Potency is “inactive”.

Which Potency [1] does the source give for `CN1C(=O)C(O)N=C(c2ccccc2)c2cc(Cl)ccc21` (stereo not drawn) here?
The Potency was “inactive”.

And the Potency [2]?
Its Potency is “inactive”.

For `CC[C@H]1C[C@H]2[C@@H]3CCC4=CC(=O)CC[C@@H]4[C@H]3CC[C@]2(C)[C@H]1O`, which Potency [1] is on record?
Its Potency is “inactive”.

And the Potency [2]?
Its Potency is “inactive”.

With `CCCCn1cc[n+](C)c1` as the compound, how does the Potency [1] read?
The Potency was “inactive”.

And the Potency [2]?
Its Potency is “inactive”.

Which Potency [1] does the source give for `O=NN(CCO)CCO` here?
The Potency was “inactive”.

And the Potency [2]?
The Potency was “inactive”.

Which Potency [1] does the source give for `COC(=O)C(C)Oc1ccc(Oc2ccc(Cl)cc2Cl)cc1` (stereo not drawn) here?
Its Potency is “inactive”.

And the Potency [2]?
The Potency was “inactive”.

With `CC(Cc1ccccc1)N(C)Cc1ccco1` (stereo not drawn) as the compound, how does the Potency [1] read?
The Potency was “inactive”.

What about the Potency [2] of the same compound?
The Potency was “inactive”.

What does the source list for `CCCCn1cc[n+](C)c1C`?
Potency [1]: inactive; Potency [2]: inactive

What does the source list for `C=CCC1([C@H](C)CCC)C(=O)NC(=O)NC1=O`?
Potency [1]: inactive; Potency [2]: inactive
